The full data set covers some 8,800 targets. This sample favours those with a hit. About 0.5% of all pairs of compound and target were hits. A number with no mark means an inactive call.
Tests used:
Experiment in all cases: log2 fold change, soluble protein after heating vs DMSO (PISA); higher = thermal stabilisation; K562 lysate, 10 uM; active = over 0.2 and 3.5 SD of the protein, either way, in both replicates (recomputed)
vemurafenib = compound: CCCS(=O)(=O)Nc1ccc(F)c(C(=O)c2c[nH]c3ncc(-c4ccc(Cl)cc4)cc23)c1F [vemurafenib]
Method in brief: (§1)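 Values give the log-two fold change in thermal stability against solvent controls, from duplicates. Crude K562 extract at 1 mg/mL protein, made by dounce homogenisation in PBS pH 7.4 with 1 mM MgCl2, was treated with 10 μM compound for 30 min. After 3 min heating across 48°C-58°C, aliquots were pooled, adjusted to 0.5% NP-40 at 4°C and centrifuged at 21,000xg for 90 min. The supernatant was measured by TMTpro 16plex LC-MS/MS with channel sums equalised.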

[1] = compound: CCCS(=O)(=O)Nc1ccc(F)c(C(=O)c2c[nH]c3ncc(Cl)cc23)c1F
Method in brief: as §1

barasertib = compound: CCN(CCCOc1ccc2c(Nc3cc(CC(=O)Nc4cccc(F)c4)[nH]n3)ncnc2c1)CCOP(=O)(O)O [barasertib]
Method in brief: as §1

[2] = compound: CC[C@@H]1C(=O)N(C)c2cnc(Nc3ccc(C(=O)NC4CCN(C)CC4)cc3OC)nc2N1C1CCCC1
Method in brief: as §1

volasertib = compound: CC[C@@H]1C(=O)N(C)c2cnc(Nc3ccc(C(=O)N[C@H]4CC[C@H](N5CCN(CC6CC6)CC5)CC4)cc3OC)nc2N1C(C)C [volasertib]
Method in brief: as §1

[3] = compound: CCn1c(C(=O)N(C2CC2)C2CC2)cc2c3c(ncn3C)c(Nc3cc(C)n(C)n3)nc21
Method in brief: as §1

[4] = compound: CCn1cc(-c2ccnc3[nH]c(-c4cccc(CN(C)C)c4)cc23)c(-c2ccc(NC(=O)N(C)C)cc2)n1
Method in brief: as §1

[5] = compound: CN1CCC(CNc2ccc3ncc(-c4cccc(OC(F)(F)F)c4)n3n2)CC1
Method in brief: as §1

saracatinib = compound: CN1CCN(CCOc2cc(OC3CCOCC3)c3c(Nc4c(Cl)ccc5c4OCO5)ncnc3c2)CC1 [saracatinib]
Method in brief: as §1

sotrastaurin = compound: CN1CCN(c2nc(C3=C(c4c[nH]c5ccccc45)C(=O)NC3=O)c3ccccc3n2)CC1 [sotrastaurin]
Method in brief: as §1

UniProt Q13478, sequence (Q13478 whole entry, looked up): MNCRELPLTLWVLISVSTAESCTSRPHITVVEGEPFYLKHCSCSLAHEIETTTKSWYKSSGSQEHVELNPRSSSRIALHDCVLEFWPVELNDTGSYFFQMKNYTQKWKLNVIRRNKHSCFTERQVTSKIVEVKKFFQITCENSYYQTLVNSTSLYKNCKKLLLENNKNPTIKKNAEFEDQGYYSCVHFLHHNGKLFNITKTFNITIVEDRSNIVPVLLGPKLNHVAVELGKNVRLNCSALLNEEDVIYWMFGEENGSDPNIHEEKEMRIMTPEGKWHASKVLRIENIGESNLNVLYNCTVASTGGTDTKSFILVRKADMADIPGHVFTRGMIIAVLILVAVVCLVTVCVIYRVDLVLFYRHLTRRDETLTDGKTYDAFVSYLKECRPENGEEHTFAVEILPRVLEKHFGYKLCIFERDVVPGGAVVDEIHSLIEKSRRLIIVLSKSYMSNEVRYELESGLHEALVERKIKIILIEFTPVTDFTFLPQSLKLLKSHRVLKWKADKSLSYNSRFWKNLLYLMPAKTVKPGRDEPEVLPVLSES
UniProt P14866, sequence (P14866 whole entry, looked up): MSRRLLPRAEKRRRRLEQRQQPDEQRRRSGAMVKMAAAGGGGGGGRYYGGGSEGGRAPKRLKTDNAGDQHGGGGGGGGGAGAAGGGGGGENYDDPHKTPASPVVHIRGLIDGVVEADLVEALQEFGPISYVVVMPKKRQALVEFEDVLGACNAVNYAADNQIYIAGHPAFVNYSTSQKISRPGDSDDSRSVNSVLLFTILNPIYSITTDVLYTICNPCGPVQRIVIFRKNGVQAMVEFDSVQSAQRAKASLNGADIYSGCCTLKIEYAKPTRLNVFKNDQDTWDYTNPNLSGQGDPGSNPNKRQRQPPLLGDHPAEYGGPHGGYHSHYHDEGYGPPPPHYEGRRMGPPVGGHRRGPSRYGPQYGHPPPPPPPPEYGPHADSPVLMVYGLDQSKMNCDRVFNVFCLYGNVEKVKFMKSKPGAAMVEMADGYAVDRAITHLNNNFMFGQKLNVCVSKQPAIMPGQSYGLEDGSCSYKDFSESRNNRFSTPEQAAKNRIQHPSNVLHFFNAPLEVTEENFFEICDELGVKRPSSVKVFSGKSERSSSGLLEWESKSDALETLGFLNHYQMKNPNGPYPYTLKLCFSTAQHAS
UniProt P51617, sequence (P51617 whole entry, looked up): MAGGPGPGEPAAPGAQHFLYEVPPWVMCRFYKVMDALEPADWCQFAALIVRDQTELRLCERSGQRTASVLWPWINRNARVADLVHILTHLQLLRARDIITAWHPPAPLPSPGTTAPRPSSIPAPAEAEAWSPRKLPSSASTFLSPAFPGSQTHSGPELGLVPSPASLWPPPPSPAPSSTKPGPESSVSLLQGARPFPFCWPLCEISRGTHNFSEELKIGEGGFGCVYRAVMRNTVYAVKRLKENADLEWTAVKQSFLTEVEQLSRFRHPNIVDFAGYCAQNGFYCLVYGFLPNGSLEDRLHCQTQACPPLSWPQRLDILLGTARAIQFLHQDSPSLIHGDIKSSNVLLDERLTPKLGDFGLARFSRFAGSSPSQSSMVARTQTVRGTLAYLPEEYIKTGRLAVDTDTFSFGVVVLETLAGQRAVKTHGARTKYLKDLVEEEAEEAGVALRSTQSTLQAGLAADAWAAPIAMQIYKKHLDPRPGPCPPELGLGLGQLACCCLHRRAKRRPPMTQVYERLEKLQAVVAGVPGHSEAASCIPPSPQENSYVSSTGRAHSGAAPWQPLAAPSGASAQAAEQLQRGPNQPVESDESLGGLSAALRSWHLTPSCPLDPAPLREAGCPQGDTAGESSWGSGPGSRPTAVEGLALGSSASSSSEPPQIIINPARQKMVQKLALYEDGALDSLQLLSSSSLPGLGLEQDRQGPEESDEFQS
UniProt Q9ULR0, sequence (Q9ULR0 whole entry, looked up): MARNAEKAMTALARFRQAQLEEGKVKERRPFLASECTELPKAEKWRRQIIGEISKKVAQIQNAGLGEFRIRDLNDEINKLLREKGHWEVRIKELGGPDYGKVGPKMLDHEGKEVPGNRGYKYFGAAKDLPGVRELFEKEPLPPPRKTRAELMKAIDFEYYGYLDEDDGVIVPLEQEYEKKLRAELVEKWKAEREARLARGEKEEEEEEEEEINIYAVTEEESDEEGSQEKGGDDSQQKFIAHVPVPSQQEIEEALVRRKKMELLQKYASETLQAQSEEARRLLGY
UniProt Q9H6D7, sequence (Q9H6D7 whole entry, looked up): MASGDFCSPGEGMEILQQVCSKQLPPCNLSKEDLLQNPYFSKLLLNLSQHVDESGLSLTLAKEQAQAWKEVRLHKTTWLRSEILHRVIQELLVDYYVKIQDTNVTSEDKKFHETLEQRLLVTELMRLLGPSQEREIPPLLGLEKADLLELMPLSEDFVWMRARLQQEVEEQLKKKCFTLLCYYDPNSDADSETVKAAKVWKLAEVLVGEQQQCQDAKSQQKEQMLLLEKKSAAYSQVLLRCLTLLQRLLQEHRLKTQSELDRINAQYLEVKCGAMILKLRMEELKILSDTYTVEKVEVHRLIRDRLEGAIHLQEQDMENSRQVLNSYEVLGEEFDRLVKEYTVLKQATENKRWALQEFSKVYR
UniProt P32780, sequence (P32780 whole entry, looked up): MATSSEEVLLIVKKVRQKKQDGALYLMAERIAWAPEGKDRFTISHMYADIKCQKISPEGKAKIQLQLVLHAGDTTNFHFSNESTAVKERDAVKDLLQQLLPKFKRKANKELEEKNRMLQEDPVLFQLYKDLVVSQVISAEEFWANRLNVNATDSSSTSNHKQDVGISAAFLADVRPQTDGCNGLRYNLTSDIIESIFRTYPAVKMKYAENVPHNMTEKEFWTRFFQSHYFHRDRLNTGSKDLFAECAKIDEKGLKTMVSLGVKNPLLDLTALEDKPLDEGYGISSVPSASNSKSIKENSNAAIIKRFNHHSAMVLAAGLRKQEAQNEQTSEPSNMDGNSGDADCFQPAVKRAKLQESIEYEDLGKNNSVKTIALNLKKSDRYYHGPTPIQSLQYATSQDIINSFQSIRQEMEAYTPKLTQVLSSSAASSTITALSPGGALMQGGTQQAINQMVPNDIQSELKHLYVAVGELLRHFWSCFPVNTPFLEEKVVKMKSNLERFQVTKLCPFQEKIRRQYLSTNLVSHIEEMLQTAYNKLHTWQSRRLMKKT
UniProt Q03013, sequence (Q03013 whole entry, looked up): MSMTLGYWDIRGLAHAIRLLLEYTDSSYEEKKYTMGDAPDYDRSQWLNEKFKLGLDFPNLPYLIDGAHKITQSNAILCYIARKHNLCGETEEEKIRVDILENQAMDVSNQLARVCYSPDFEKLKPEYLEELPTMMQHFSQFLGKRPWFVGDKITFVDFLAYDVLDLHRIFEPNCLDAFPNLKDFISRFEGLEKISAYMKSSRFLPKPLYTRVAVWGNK
UniProt Q5T447, sequence (Q5T447 whole entry, looked up): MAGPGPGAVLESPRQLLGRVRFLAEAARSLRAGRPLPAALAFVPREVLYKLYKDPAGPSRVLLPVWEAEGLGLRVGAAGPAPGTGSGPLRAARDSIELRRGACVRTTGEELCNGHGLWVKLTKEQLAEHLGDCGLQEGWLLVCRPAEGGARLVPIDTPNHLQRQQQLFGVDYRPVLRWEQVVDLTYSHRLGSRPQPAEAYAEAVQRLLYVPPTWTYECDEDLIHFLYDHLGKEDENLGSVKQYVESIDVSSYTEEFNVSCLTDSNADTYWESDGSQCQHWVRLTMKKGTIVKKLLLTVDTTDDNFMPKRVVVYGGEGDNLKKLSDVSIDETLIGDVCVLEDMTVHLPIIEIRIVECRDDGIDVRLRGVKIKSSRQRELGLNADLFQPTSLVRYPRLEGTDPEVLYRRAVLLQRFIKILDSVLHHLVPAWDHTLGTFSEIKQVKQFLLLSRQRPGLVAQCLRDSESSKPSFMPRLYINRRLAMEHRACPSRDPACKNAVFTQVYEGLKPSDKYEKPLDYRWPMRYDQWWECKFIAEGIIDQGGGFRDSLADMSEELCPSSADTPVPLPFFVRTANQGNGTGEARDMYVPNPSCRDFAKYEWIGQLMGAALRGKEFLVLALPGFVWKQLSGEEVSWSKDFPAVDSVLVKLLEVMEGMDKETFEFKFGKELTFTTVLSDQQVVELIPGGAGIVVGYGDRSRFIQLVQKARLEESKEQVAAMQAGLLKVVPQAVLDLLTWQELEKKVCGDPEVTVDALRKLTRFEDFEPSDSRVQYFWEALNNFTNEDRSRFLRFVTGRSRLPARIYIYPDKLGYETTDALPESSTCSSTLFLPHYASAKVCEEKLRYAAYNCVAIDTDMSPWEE
UniProt Q9Y6M1, sequence (Q9Y6M1 whole entry, looked up): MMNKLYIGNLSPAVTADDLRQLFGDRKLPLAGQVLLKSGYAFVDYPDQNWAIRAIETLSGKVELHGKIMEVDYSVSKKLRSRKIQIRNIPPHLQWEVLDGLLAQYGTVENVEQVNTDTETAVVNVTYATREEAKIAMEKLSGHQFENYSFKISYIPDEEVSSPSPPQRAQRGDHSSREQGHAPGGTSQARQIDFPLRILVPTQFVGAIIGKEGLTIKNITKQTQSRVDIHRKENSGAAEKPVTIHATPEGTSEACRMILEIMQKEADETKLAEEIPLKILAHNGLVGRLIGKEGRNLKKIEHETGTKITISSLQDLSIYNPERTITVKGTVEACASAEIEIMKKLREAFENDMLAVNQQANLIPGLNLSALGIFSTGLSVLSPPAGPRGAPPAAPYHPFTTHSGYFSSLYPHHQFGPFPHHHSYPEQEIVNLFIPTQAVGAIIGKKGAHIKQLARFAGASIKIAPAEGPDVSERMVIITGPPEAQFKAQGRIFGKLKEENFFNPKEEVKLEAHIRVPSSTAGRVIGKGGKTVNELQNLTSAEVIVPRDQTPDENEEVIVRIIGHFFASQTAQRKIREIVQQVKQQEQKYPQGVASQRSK

Target | log2 fold change (vemurafenib) | log2 fold change [1] | log2 fold change (barasertib) | log2 fold change [2] | log2 fold change (volasertib) | log2 fold change [3] | log2 fold change [4] | log2 fold change [5] | log2 fold change (saracatinib) | log2 fold change (sotrastaurin)
HECTD3 (UniProt Q5T447) | -0.046 | 0.007 | -0.039 | -0.022 | -0.024 | 0.018 | -0.004 | -0.027 | 0.032 | 0.027
HNRNPDL (UniProt O14979) | -0.039 | 0.026 | -0.03 | 0.008 | -0.002 | 0.003 | 0.043 | 0.018 | -0.036 | -0.098
HDAC3 (UniProt O15379) | 0.035 | 0.026 | -0.038 | -0.023 | -0.003 | 0.001 | 0.023 | 0.052 | -0.04 | -0.006
HNRNPL (UniProt P14866) | 0.01 | 0.023 | 0.021 | -0.052 | -0.047 | 0.061 | -0.012 | -0.056 | 0.017 | 0.023
HSD17B12 (UniProt Q53GQ0) | 0.073 | 0.005 | 0.047 | 0.003 | -0.096 | -0.024 | -0.304 (active) | -0.107 | 0.105 | 0.071
IFNGR1 (UniProt P15260) | 0.182 | -0.07 | -0.051 | 0.234 | 0.08 | -0.153 | -0.641 (active) | 0.331 | 0.032 | -0.018
GLUD2 (UniProt P49448) | 0.177 | -0.042 | -0.069 | 0.02 | -0.145 | -0.031 | -0.024 | 0.046 | 0.007 | -0.039
IGF2BP2 (UniProt Q9Y6M1) | 0.05 | 0.026 | -0.005 | -0.1 | -0.049 | 0.02 | -0.066 | 0.036 | 0.014 | 0.026
ILRUN (UniProt Q9H6K1) | -0.012 | 0.048 | 0.06 | -0.001 | -0.058 | -0.059 | -0.109 | 0.067 | 0.024 | -0.003
GIT1 (UniProt Q9Y2X7) | -0.073 | 0.028 | -0.008 | -0.044 | -0.043 | -0.007 | 0.132 | 0.046 | 0 | 0.012
INTS7 (UniProt Q9NVH2) | -0.059 | -0.058 | 0.335 | -0.073 | 0.013 | 0.028 | 0.027 | 0.039 | 0.005 | -0.057
GTF2H1 (UniProt P32780) | 0.013 | 0.014 | 0.014 | -0.021 | -0.028 | -0.028 | -0.042 | -0.075 | 0.018 | -0.012
ISY1 isoform 1 (UniProt Q9ULR0) | -0.186 | 0.034 | 0.018 | 0.066 | -0.025 | -0.012 | -0.101 | 0.02 | 0.026 | 0.032
GTF3C5 isoform 3 (UniProt Q9Y5Q8) | 0.024 | 0.009 | -0.011 | 0.006 | -0.018 | 0.051 | -0.025 | 0.017 | 0.031 | -0.033
GSTM4 (UniProt Q03013) | 0.055 | 0.034 | -0.044 | 0.024 | 0.03 | 0.009 | -0.114 | 0.038 | -0.13 | -0.05
HNRNPM (UniProt M0R019) | -0.137 | – | – | – | – | – | – | – | – | –
INTS3 (UniProt Q68E01) | 0.038 | 0.02 | 0.05 | -0.029 | -0.017 | -0.083 | 0.072 | -0.018 | 0.049 | 0.015
HMGCL (UniProt P35914) | -0.017 | 0.01 | 0.027 | 0.037 | 0.014 | 0.037 | 0.05 | -0.02 | -0.013 | -0.01
HAUS4 (UniProt Q9H6D7) | 0.007 | 0.044 | 0.107 | -0.047 | -0.039 | 0.015 | -0.045 | -0.04 | 0.022 | 0.02
GPA33 (UniProt Q99795) | -0.038 | -0.014 | -0.047 | -0.011 | 0.081 | -0.032 | -0.925 (active) | 0.612 (active) | -0.005 | –
KDM1A (UniProt O60341) | 0.021 | 0.004 | 0.014 | -0.011 | -0.046 | -0.011 | -0.065 | -0.016 | -0.001 | 0.005
HIST2H2AA3 (UniProt Q6FI13) | -0.078 | 0.028 | -0.012 | -0.007 | -0.006 | 0.012 | 0.694 (active) | -0.217 | -0.034 | -0.116
IMPDH2 (UniProt H0Y4R1) | -0.047 | 0.114 | 0.134 | 0.195 | 0.001 | -0.1 | 0.059 | 0.129 | 0.043 | 0.116
IL18R1 (UniProt Q13478) | 0.074 | -0.026 | 0.061 | 0.087 | 0.044 | -0.184 | -0.284 | 0.085 | 0.023 | -0.064
INTS5 (UniProt Q6P9B9) | 0.052 | -0.167 | 0.044 | 0.042 | 0.223 | 0.023 | 0.029 | -0.072 | 0.069 | -0.092
HK2 (UniProt P52789) | 0.046 | 0.006 | 0.009 | -0.044 | -0.049 | 0.023 | -0.015 | -0.075 | -0.009 | 0.001
IRAK1 (UniProt P51617) | 0.086 | -0.033 | -0.01 | -0.089 | -0.134 | 0.041 | -0.135 | 0.043 | -0.016 | -0.029
INPPL1 (UniProt O15357) | 0.023 | 0.01 | 0.028 | -0.02 | -0.047 | 0.095 | -0.017 | -0.06 | 0.005 | 0.019

Source: the supplement of paper PMC10849652
